Assay results: PubChem BioAssay AID1159580 (chemical genetic matrix, 2015)
In all, about 5,500 compounds went through this assay and about 2,000 (36%) were called active. Not shown: some 18% with an inconclusive outcome. Rule as the data show it: active = normalized growth mostly below about 0.91 (no sharp cut-off); inconclusive = no clear call, values can overlap the other calls; inactive = mostly above about 0.92. Some of the results follow.

Test: chemical genetic growth profiling, strain panel (AID 1159580);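 also: tested at 20 µM; growth read once vehicle control cultures reached saturation at 30 °C; 1 = growth at the plate median or of vehicle wells; lower values mean less growth of the strain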
Conditions: S. cerevisiae deletion strains, growth OD
[1] = locus YAL040C, strain CLN3, hits give low values
[2] = locus YCL061C, strain MRC1 (second series), hits give low values
[3] = locus YDR363W, strain ESC2, hits give low values
[4] = locus YER002W, strain NOP16, hits give low values
[5] = locus YMR263W, strain SAP30, hits give low values
[6] = locus YNL175C, strain NOP13, hits give low values
[7] = locus YNL197C, strain WHI3, hits give low values
[8] = locus YNL224C, strain SQS1, hits give low values
[9] = locus YOR083W, strain WHI5 (second series), hits give low values
[10] = locus YPL055C, strain LGE1, hits give low values
[11] = locus YPL241C, strain CIN2, hits give low values

Measured: normalized growth

S=C=Nc1cccc(C2(N3CCCCC3)CCCCC2)c1
inactive: locus YAL013W, strain DEP1, hits give low values 0.993 | [1] 0.998 | [2] 0.998 | [3] 0.993 | [4] 1.01 | locus YJR075W, strain HOC1, hits give low values 0.984 | [5] 1 | locus YMR307W, strain GAS1, hits give low values 1 | locus YNL153C, strain GIM3, hits give low values 0.968 | [6] 0.994 | [7] 1.08 | [8] 1.04 | [9] 1 | [10] 0.939 | [11] 1

CC1(C)CCC(NC(=O)[C@@H](N)CCC(=O)O)CC1
inactive: [1] 1.02 | [2] 0.999 | [3] 1.02 | [4] 0.995 | locus YGR078C, strain PAC10, hits give low values 1.02 | [5] 0.999 | [6] 1.01 | [7] 0.998 | [8] 0.999 | locus YNL322C, strain KRE1, hits give low values 1.01 | [9] 1 | [10] 1.02 | [11] 0.996
